High-throughput results: PubChem BioAssay, several laboratories
Sampled rows, rich in hits. Any-hit rate of the full collection: about 2.8%.
PP5 inh – PP5 phosphatase inhibitors, primary screen, biochemical, fluorescence; purified PP5c, OMFP substrate fluorescence; inhibition, % at 6.7 µM; 320,000 tested, 0.18% active;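 active means inhibition above the campaign's mean inhibition across all tested compounds plus 3 SD, cut at about 9.5% in these data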;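 further: 0% = DMSO only and 100% = 100 µM cantharidin control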
Target sequence (P53041 whole entry, looked up): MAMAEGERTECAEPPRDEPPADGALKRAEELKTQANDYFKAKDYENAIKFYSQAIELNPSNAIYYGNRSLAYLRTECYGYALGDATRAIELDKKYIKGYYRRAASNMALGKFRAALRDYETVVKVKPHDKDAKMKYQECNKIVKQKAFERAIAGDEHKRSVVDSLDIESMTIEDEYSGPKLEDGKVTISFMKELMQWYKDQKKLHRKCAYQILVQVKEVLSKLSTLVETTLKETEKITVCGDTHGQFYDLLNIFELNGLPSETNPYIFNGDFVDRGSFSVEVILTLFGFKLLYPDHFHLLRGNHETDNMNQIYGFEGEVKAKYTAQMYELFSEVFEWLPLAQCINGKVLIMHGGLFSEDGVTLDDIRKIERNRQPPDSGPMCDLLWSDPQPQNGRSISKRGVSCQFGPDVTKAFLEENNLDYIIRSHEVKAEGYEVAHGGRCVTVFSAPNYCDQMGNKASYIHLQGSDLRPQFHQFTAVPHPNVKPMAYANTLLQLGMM
JMJD2C inh – inhibitors of GASC-1 histone demethylase, primary screen, biochemical, fluorescence, DELFIA europium. AID 2099, 2009. Lysine-specific demethylase 4C (Homo sapiens), Q9H3R0. GST-JMJD2C(1-420) H3K9me3 demethylation. 330,000 tested, 0.069% active. inhibition, % at 2.35 µM;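 active means more than half of a compound's replicate wells show inhibition beyond 50%, single wells judged on their own value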;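 further: signal counts dimethyl H3K9 product captured on neutravidin plate; 0% = median of DMSO wells and 100% = 0.3 times that DMSO median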
proKLK7 act – proKLK7 zymogen activators, primary screen, biochemical, fluorescence intensity; Kallikrein-7 (Homo sapiens), P49862; purified proKLK7, EDANS-DABCYL substrate fluorescence; 100% is mature enzyme control, 0% vehicle; activation, % at 7 µM; 370,000 tested, 0.9% active;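 active means activation above the mean of all tested compounds plus 3 SD, computed per campaign excluding outliers beyond control limits, cut at about 13% in these data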
PG9 Ab binder – binders of HIV-1 gp120 antibody PG9, primary screen, biochemical, TR-FRET | HIV-1 gp120 / PG9 antibody interaction | TR-FRET gp120-PG9 antibody binding | inhibition, % at 6.7 µM | 360,000 tested, 0.43% active | AID 624416, 2012; in the data active means inhibition above about 8.5%
PP1 inh – PP1-alpha phosphatase inhibitors, primary screen, counter-screen for PP5 inhibitor project, biochemical, fluorescence, OMFP substrate, single point. Serine/threonine-protein phosphatase PP1-alpha catalytic subunit (Homo sapiens), P62136. inhibition, % at 6.7 µM. purified PP1alpha. 320,000 tested, 0.9% active;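 active means inhibition above the mean inhibition of all tested compounds plus 3 SD, computed separately for each screening campaign, cut at about 15% in these data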
Rev-erbA mod – modulators of Rev-erb alpha DNA binding, primary screen, biochemical, FITC-DNA, fluorescence polarization, uHTS. activity, % at 10 µM. Rev-erbα–FITC-DNA binding, 90 min. 370,000 tested, 0.79% active. AID 1259318, 2017. Nuclear receptor subfamily 1 group D member 1 (Homo sapiens), P20393;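 active means activity above about 14%, limit read from the data; passing the limit was not always enough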;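 further: 0% = DMSO wells with 35 nM protein and 100% = DMSO wells with 750 nM protein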
The depositor's hits bear a star; x = no result given.

SMILES	PP5 inh	JMJD2C inh	proKLK7 act	PG9 Ab binder	PP1 inh	Rev-erbA mod
CCOP(=O)(OCC)c1ccc2c(c1)C(=O)c1ccccc1-2	x	x	x	x	x	2
CC(C)(C)OC(=O)NCC(=O)Oc1cc2oc(=O)cc(-c3ccccc3)c2cc1Cl	2	4	16*	4	1	-1
Cc1ccc2c(c1)C(CS(=O)(=O)NCC(C)C)NC2 (stereo not drawn)	x	x	-1	x	x	-6
CCCCN1CC(COCc2ccccc2)Oc2cccc(Oc3ccc(SC)c(C)c3)c2S1(=O)=O (stereo not drawn)	x	x	0	-3	x	-5
CCCCNc1nc(-c2ccccc2)c(C(=O)OCC)cc1C#N	3	-7	0	-1	4	1
O=C(CSc1nc2ccccc2nc1SCC(=O)N1CCCCC1)N1CCCCC1	4	5	0	22*	3	5
CC1(C)CC(=O)N(CC(=O)N2CCN(c3ccc(F)cc3)CC2)c2ccccc2S1(=O)=O	x	x	1	x	x	0
Cc1ccc(CN2CC(C(=O)Nc3nnc(SCc4c(Cl)cccc4Cl)s3)CC2=O)cc1 (stereo not drawn)	4	7	0	2	16*	-2
O=C1OC(c2ccccc2)c2ccccc21 (stereo not drawn)	6	16	0	0	-4	-2
Cc1cc(N2CCOCC2)n2cc(-c3ccc(F)cc3)nc2n1	4	-7	4	2	-3	2
Cc1nnc(-n2cccc2)s1	x	x	-1	0	x	0
Nc1ccc(NC(=O)c2ccc(C(=O)Nc3ccc(N)cc3)cc2)cc1	1	-10	0	-2	16*	1
CCN(CC)CCOc1ccc(/C(=C(\Cl)c2ccccc2)c2ccccc2)cc1	3	7	0	-2	18*	-7
Cc1cc([N+](=O)[O-])nn1Cc1ccc(C(=O)N/N=C/c2ccc(O)cc2O)cc1	-3	9	-2	-2	16*	1
O=C(NC(NC(=S)Nc1ccc(Cl)cc1Cl)C(Cl)(Cl)Cl)c1cccc([N+](=O)[O-])c1 (stereo not drawn)	3	1	0	1	15*	1
Cc1cccc(/C=C/C(=O)c2cc(Br)ccc(=O)c2O)c1	1	14	-1	-2	18*	-8
COc1ccc(O)c(C(=O)CC(=O)c2ccc(F)cc2)c1	4	-7	8	0	1	0
COc1cccc(C(=O)N[C@H](C(=O)N2CCC[C@H]2C(=O)NC2CCCC2)c2ccccc2)c1	x	x	0	0	x	14
COC(=O)c1ccc(C=NNC(=O)c2cc(-c3ccc(C)c(C)c3)n[nH]2)cc1	x	x	0	x	x	-22
CC[C@]12c3[nH]c4ccccc4c3CCN1C(=O)C(CC(=O)NCCCOC)C[C@@H]2C(=O)N1CCN(C(=O)C2CC2)CC1 (stereo partly drawn)	x	53*	0	0	x	0
COc1ccccc1C(=O)NC1CCCCN(Cc2cccc(C(F)(F)F)c2)C1=O (stereo not drawn)	x	x	0	x	x	-3
CN1[C@@H](Cc2ccccc2)COc2cccc(N3CCSCC3)c2S1(=O)=O	x	x	0	x	x	5
COc1ccc(CCn2c(=N)c(C(=O)NCCN3CCOCC3)cc3c(=O)n4cccc(C)c4nc32)cc1OC	-1	39	1	0	-3	3
CCOC(=O)c1cc(-c2ccc(OC)cc2)nn1-c1ccccc1C(=O)O	-1	13	0	1	17*	0
COc1ccc(C(=O)CSc2nnc(NC(=O)C3CC(=O)N(c4ccccc4)C3)s2)cc1 (stereo not drawn)	2	-5	0	1	17*	0
SMILES	PP5 inh	JMJD2C inh	proKLK7 act	PG9 Ab binder	PP1 inh	Rev-erbA mod
O=C(Nc1ccc2c(c1)OCO2)NC1CCN(S(=O)(=O)c2ccc(F)cc2)CC1	x	x	0	x	x	-3
COc1ccc(C2C3=C(CCCC3=O)Nc3c(-c4ccccc4)c(C)nn32)cc1 (stereo not drawn)	2	-10	x	x	-2	x
O=C(NCCO)Nc1ccc2nc(-c3ccco3)c(-c3ccco3)nc2c1	-2	3	x	x	47*	x
CCOc1cccc(C(=O)Nc2ccc(N3CCCC3)cc2)c1	4	22	0	-12	16*	-1
CCN(CC)C(=O)Cn1cnc2sc(C(=O)Nc3cc(OC)c(OC)c(OC)c3)c(C)c2c1=O	6	2	1	1	15*	-1
CC(CN1CCCC1)OC(=O)COc1ccccc1 (stereo not drawn)	1	50*	0	0	-1	4
CCn1c(=NC(=O)c2cccc(N3C(=O)CCC3=O)c2)sc2c(OC)ccc(OC)c21	-4	7	0	0	-6	19
COc1ccccc1OCCCOc1cccc(/C=C2\SC(=O)NC2=O)c1	2	76	0	-2	16*	-2
CCN(CC)c1ccc(NC(=O)COC(=O)/C=C/c2nc3ccccc3s2)cc1	1	-2	1	-3	15*	-8
O=P(c1ccccc1)(c1ccccc1)c1cnc2ccccn12	x	x	x	x	x	2
O=C(O)C/C(=C\c1cccc(NC(=O)c2ccccc2Cl)c1)c1nc2ccccc2s1	-2	0	-1	0	5	0
CCN(C(=O)c1cc2c(=O)[nH]c3ccc(C)cc3c2s1)c1cccc(C)c1	0	1	0	0	-1	8
CC(Oc1ccc(Cl)cc1Cl)C(=O)NC1=NN(c2ccccc2)C(=O)C1 (stereo not drawn)	4	4	1	0	17*	-2
